# APEX1 inh = qHTS Assay for Inhibitors of the Human Apurinic/apyrimidinic Endonuclease 1 (APE1); recombinant APE1, TAMRA/BHQ-2 abasic DNA cleavage fluorescence; Potency, µM (top dose mostly 65.8 µM), for inactives: at the highest dose activity change, negative = inhibition, most hits filed as inhibitors; 350,000 tested, 0.35% active;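 further: plate controls were vehicle for no effect and reference inhibitor for full effect; nearly all actives have a fitted effect of over 55% in size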
# Target sequence (P27695 whole entry, looked up): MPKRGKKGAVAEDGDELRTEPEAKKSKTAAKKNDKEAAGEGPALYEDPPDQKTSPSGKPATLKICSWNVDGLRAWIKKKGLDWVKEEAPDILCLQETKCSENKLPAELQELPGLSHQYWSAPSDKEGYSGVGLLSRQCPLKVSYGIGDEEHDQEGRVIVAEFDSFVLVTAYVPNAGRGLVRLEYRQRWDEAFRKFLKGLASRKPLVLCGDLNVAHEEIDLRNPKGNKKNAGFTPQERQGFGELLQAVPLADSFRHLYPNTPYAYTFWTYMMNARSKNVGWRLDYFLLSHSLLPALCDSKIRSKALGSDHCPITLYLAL
#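 Readout is kinetic fluorescence (ex 525, em 598 nm) from cleavage of 50 nM TAMRA/BHQ-2 THF abasic duplex by 0.75 nM APE1, compound added 15 min beforehand at RT.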
# RECQ1 helicase = qHTS Assay for Inhibitors of RecQ-Like Dna Helicase 1 (RECQ1); RECQ1 DNA unwinding, red fluorescence kinetic read; 240,000 tested, 0.54% active; Potency, µM (highest dose often 57.3 µM), inactives show top-dose activity, negative = inhibition, usual class: inhibitors;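 further: plate controls were vehicle for no effect and no enzyme for full effect; nearly all actives have a fitted effect of over 30% in size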
#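 RECQ1T1 50 nM; forked duplex (20 bp + 30-nt ss tails) 200 nM, ATP 2 mM final; pH 8.0, 2 mM MgCl2, 2.5 ug/ml poly(dI-dC); 15 min compound preincubation; discontinuous kinetic read over 2 h at RT.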
# RGS12 GoLoco inh = qHTS Assay for Inhibitors of RGS12 GoLoco Motif Activity (Red Fluorophore). Guanine nucleotide-binding protein G(i) subunit alpha-1 (Homo sapiens), P63096. Gai1:RGS12 GoLoco peptide FP, rhodamine, 10 min. Potency, µM (doses to about 61.6 µM), without a hit: at the top dose activity, negative = inhibition, actives largely listed as inhibitors. 230,000 tested, 0.44% active; active means well fitted inhibition curve with a large enough effect, not every such curve was filed as active; inactive means no such curve, though single readings can be large or run the other way; further: nearly all actives have a fitted effect of over 30% in size
# Target sequence (P63096 whole entry, looked up): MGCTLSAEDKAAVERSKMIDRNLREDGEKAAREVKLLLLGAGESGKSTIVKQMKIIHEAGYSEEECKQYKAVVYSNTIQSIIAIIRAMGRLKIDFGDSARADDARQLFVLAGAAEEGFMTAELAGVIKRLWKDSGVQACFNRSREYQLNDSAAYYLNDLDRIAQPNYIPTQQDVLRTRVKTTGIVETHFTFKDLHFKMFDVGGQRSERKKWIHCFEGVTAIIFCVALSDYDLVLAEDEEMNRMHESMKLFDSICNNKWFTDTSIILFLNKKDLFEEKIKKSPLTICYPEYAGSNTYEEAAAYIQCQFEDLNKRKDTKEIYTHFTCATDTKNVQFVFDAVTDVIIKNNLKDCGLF
# TR SRC2 fluor cs = Total Fluorescence Counterscreen for Inhibitors of the Interaction of Thyroid Hormone Receptor and Steroid Receptor Coregulator 2; TRb/SRC2 Texas Red total fluorescence interference; Potency, µM (highest dose often 106 µM), for inactives: top-dose fluorescence change, negative = quenching; 280,000 tested, 0.29% active; AID 1479, 2009; active means well fitted curve in either direction with a large enough effect; inconclusive means small, poorly fitted or top-dose-only effect
#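 Human TRβ ligand-binding domain (0.6 uM) and Texas Red SRC2 peptide (20 nM) in Tris buffer with 1 uM T3 and 5% DMSO were incubated with pinned compound for 5 hr at ambient temperature. Total fluorescence was computed as S + 2P (555/632 nm).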
# TRb-SRC2 inh = qHTS for Inhibitors of the Interaction of Thyroid Hormone Receptor and Steroid Receptor Coregulator 2. 280,000 tested, 0.065% active. Potency, µM (top dose mostly 106 µM), for the others: top-dose activity change, negative = inhibition, hits mostly inhibitors. TRbeta-SRC2 peptide binding, fluorescence polarization; receptor liganded with 1 µM T3;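 further: plate controls were bound peptide for no effect and peptide without receptor for full effect; nearly all actives have a fitted effect of over 50% in size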
#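 Compounds were added to 0.6 uM TRb ligand-binding domain and 20 nM Texas Red-labeled SRC2 peptide in Tris buffer containing 1 uM T3, incubated 5 hr at ambient temperature, then read by fluorescence polarization.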
# BLM inh = qHTS Assay for Inhibitors of Bloom's syndrome helicase (BLM). RecQ-like DNA helicase BLM (Homo sapiens), P54132. 350,000 tested, 0.2% active. Potency, µM (titrated, usually from 56.1 µM), inactives show at the top dose activity change, negative = inhibition, hits mostly inhibitors. recombinant BLM DNA unwinding, fluorescence dequenching. AID 2528, 2010;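 further: plate controls were vehicle for no effect and no enzyme for full effect; nearly all actives have a fitted effect of over 35% in size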
# The depositor's hits bear a star; i = inactive; ? = inconclusive; . = no result shown; ! = not active in a repeat; [ ] = another dose, or the depositor's remark. In the library only some 0.9% were active in any assay of this set; here they are far more common. Unless noted, the call rests on the fitted dose curve; in most records, active means well fitted curve in the direction sought with a large enough effect; inconclusive means small, poorly fitted or top-dose-only effect, or another doubt; inactive means no such curve, though single readings can be large; an effect the other way counts as inactive or inconclusive. Unless noted, on the % scale 0 is the no-effect control and ±100 the full control effect; potency means the concentration at half of the fitted maximal effect.
SMILES,APEX1 inh,RECQ1 helicase,RGS12 GoLoco inh,TR SRC2 fluor cs,TRb-SRC2 inh,BLM inh
CCc1ccc(OCC(=O)N(Cc2ccco2)Cc2ccco2)cc1,.,.,.,2%,0%,-3%
CCCn1c2ccccc2c2cnn(CC(=O)N3CCN(c4ccccc4F)CC3)c(=O)c21,.,.,.,-4%,7%,-3%
Cc1ccc(Nc2nnc(-c3cc4c(ccc5ccccc54)oc3=O)s2)cc1,.,.,.,0.032µM*[quencher],?,-8%
CCC(=O)Oc1ccc2c(c1)CC[C@@H]1[C@@H]2CC[C@]2(C)[C@@H](OC(=O)CC)CC[C@@H]12,-4%,.,.,.,.,.
CCc1ccccc1NS(=O)(=O)c1ccc(-c2coc(C)n2)cc1,.,.,.,11µM*[quencher],-20%,-3%
O=[N+]([O-])c1ccc2c(c1)Cc1ccccc1-2,.,.,.,-6%[201 µM],5%[201 µM],.
COc1ccc(-c2c(-c3ccc(OCC(=O)NN)cc3O)n[nH]c2C(F)(F)F)cc1,-3%,4%,13%,1%,-4%,13µM*
NC(=O)C1CCN(C2=C(Cl)C(=O)c3ccccc3C2=O)CC1,1%,2%,-41%,3%,15%,-10%
Cc1cccc(C(=O)Nc2nnc(SCC(=O)Nc3ccc4c(c3)oc3ccccc34)s2)c1,-1%,-3%,7.9µM*,0%,3%,-7%
N#Cc1c(-c2ccc(O)cc2)no[n+]1[O-],-12%,.,.,.,.,.
Nc1c(N=Nc2ccc(S(=O)(=O)CCOS(=O)(=O)O)cc2)c(S(=O)(=O)O)cc2cc(S(=O)(=O)O)c(N=Nc3ccc(S(=O)(=O)CCOS(=O)(=O)O)cc3)c(O)c12,.,.,.,45µM*[quencher],30%[201 µM],.
O=C(c1cccc(F)c1)N1CCC[C@@]2(CCN(Cc3ccccc3)C2)C1,3%,-1%,4%,.,.,6%
COc1cc([C@@H]2c3cc4c(cc3[C@@H](O[C@@H]3O[C@H]5CO[C@@H](C)O[C@@H]5[C@@H](O)[C@H]3O)[C@@H]3COC(=O)[C@@H]23)OCO4)cc(OC)c1O,-3%,-10%,28µM*,-1%,-4%,-14%
COc1cc(NC(=O)O[C@@H]2C(=O)c3cc(Br)ccc3O[C@H]2c2ccc3c(c2)OCO3)cc(OC)c1OC,-10%,i,3%,-1%,-1%,-2%
COC(=O)c1cc2oc3ccccc3c2n1Cc1nc(-c2ccccc2C)oc1C,.,.,.,20µM*[quencher],-11%,-6%
Cc1cccc(NC(=O)CNC(=O)c2cccc(-n3cccc3)c2)c1C,1.9µM*,.,.,.,.,.
O=C(N/N=C/c1cc(Br)c(Br)o1)c1ccc2c(c1)OCCO2,32µM*,?,58%,-16%,-3%,3%
CN(C)[C@@H]1C(=O)C(C(=O)NCN2CCCC2)=C(O)[C@@]2(O)C(=O)C3=C(O)c4c(O)cccc4[C@@](C)(O)C3CC12 (stereo partly specified),2.5µM*,3.2µM*,-32%,?,-18%,14µM*
COc1ccc(-c2noc(CSc3nnc(-c4ccncc4)n3-c3ccc(OC)cc3)n2)cc1,.,.,.,0.25µM*[quencher],?,-2%
CC(C)C[C@H](NC(=O)[C@@H]1CCCN1C(=O)[C@H](CO)NC(=O)[C@H](Cc1ccccc1)NC(=O)CNC(=O)[C@@H]1CCCN1C(=O)[C@@H]1CCCN1C(=O)[C@@H](N)CCCN=C(N)N)C(=O)O,0.5µM*,-4%,.,1%,5%,0%
O=C(O)CSc1c2c(nc3cc(C(=O)NCCN4CCOCC4)ccc13)CCC2,?,-12%,-16%,50µM*[fluorescent],-12%,0%
O=C(/C=C\c1ccco1)NC(=S)Nc1ccccc1O,0%,-21%,8%,-4%,-12%,-7%
O=C(CC1(O)C(=O)c2ccccc2C1=O)c1ccccc1,-3%,-18%,-2%,-5%,2%,1%
O=c1c2c([N+](=O)[O-])cc([N+](=O)[O-])cc2sn1-c1ccc(Br)cc1,-3%,0%,5µM*,5%,4%,-2%
O=C1/C(=C/c2ccccn2)SC(=S)N1Cc1ccccc1,?,-7%,-152%,0%,1%,1%
SMILES,APEX1 inh,RECQ1 helicase,RGS12 GoLoco inh,TR SRC2 fluor cs,TRb-SRC2 inh,BLM inh
C[n+]1c(/C=C/c2ccc3c(c2)OCO3)ccc2ccccc21,5%,12%,-4%,-1%,3%,1%
CCOc1ccc(CN(C(=O)/C=C/c2ccco2)C2CCS(=O)(=O)C2)cc1 (stereo unspecified),3%,.,.,.,.,-10%
C[Si](C)(C)O[Si](C)(C)O[Si](C)(C)C,.,.,.,2%[201 µM],3%[201 µM],.
O=C(NCCc1ccc(Cl)cc1)c1cnc2sc(N3CCCC3)nn2c1=O,.,.,.,5%,5%,0%
CN(C)NC1=CC(=[N+]2CCCC2)CC(C)(C)C1,-5%,-2%,-14%,-2%,-5%,-2%
Cc1ccc(C(=O)Nc2nnc(CC(=O)N/N=C/c3ccc(O)c(O)c3)s2)cc1,1.9µM*,.,.,.,.,13µM*
CC(/C=N/n1c(-c2cc(C)[nH]n2)n[nH]c1=S)=C\c1ccco1,-12%,25µM*,10%,-3%,-2%,0%
CC(=O)N1c2ccccc2[C@@H](C)[C@@H]1C,61%,.,.,.,.,.
O=C1/C(=C\c2ccco2)SC(=S)N1C1CCS(=O)(=O)C1 (stereo unspecified),20µM*,?,24%,-9%,10%,-15%
c1ccc(-n2nnnc2CN2CCOCC2)cc1,11%,-4%,-5%,1585µM*[quencher],-22%[53 µM],-10%
CCN1/C(=C2\OC(=S)N(C)C2=O)C=Cc2ccccc21,?,?,31%,2%,?,-6%
O=C(O)c1cc(O)c2c(c1)[C@H]([C@H]1c3cc(C(=O)O)cc(O)c3C(=O)c3c(O[C@@H]4O[C@H](CO)[C@@H](O)[C@H](O)[C@H]4O)cccc31)c1cccc(OC3O[C@H](CO)[C@@H](O)[C@H](O)[C@H]3O)c1C2=O (stereo partly specified),0.067µM*,.,.,.,.,.
CO[C@@H]1/C=C\O[C@]2(C)Oc3c(C)c(O)c4c(O)c(c(CN5CCN(C)CC5)c(O)c4c3C2=O)NC(=O)/C(C)=C\C=C[C@@H](C)[C@@H](O)[C@H](C)[C@@H](O)C(C)[C@H](OC(C)=O)[C@@H]1C (stereo partly specified),.,.,7%[14.2 µM],.,.,.
C[N+]1(C)CCC(=C2c3ccccc3CC(=O)c3sccc32)CC1,3%,-4%,14µM*,2%,8%,7%
CC(C)(C)OC(=O)N[C@@H](Cc1ccccc1)c1nnc(S(=O)(=O)Cc2ccccc2)o1,-5%,-1%,18µM*,-3%,-10%,0%

# Screening data deposited in PubChem by National Center for Advancing Translational Sciences (NCATS).
